A short description of assay [1]: NCI Yeast Anticancer Drug Screen. Data for the rad50 strain (AID 155).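 Further: 0% = growth of vehicle-only cultures of the same strain.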 To be noted: S. cerevisiae rad50 strain growth inhibition, stronger effect = higher value. The gist of the method: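 Growth of the mutant yeast was measured after compound exposure and referenced to vehicle-treated cultures.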
A short description of assay [2]: NCI Yeast Anticancer Drug Screen. Data for the mec2-1 strain (AID 157). To be noted: S. cerevisiae mec2-1 strain, stronger effect = higher value. The gist of the method:
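Test agents were screened against the mec2-1 yeast strain, with defined DNA repair or cell cycle alteration. Growth was scored as inhibition against vehicle-only controls.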

The nature of assay [3]: NCI Yeast Anticancer Drug Screen. Data for the sgs1 mgt1 strain (AID 161).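 Further: 0% = growth of cultures given vehicle only.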 To be noted: S. cerevisiae sgs1 mgt1 strain, stronger effect = higher value. The gist of the method: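 Genetically altered yeast, compound exposure, growth inhibition relative to vehicle.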
Assay [4] can be described thus: NCI Yeast Anticancer Drug Screen. Data for the cln2 rad14 strain (AID 165).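 Further: 0% = growth equal to vehicle treated cultures.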 To be noted: S. cerevisiae cln2 rad14 strain, stronger effect = higher value. In a few lines: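 Growth of compound-exposed yeast (cln2 rad14 genotype) measured and expressed as inhibition relative to vehicle.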
The nature of assay [5]: NCI Yeast Anticancer Drug Screen. Data for the bub3 strain (AID 167). To be noted: S. cerevisiae bub3 mutant strain, stronger effect = higher value. In a few lines: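 Whole-cell yeast assay. The mutant strain was incubated with compounds, and growth inhibition was determined by comparison with vehicle-treated cells.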
A short description of assay [6]: NCI Yeast Anticancer Drug Screen. Data for the mlh1 rad18 strain (AID 175). To be noted: S. cerevisiae mlh1 rad18 strain growth inhibition, stronger effect = higher value. In a few lines: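 In this whole-cell yeast screen, a strain with altered DNA damage repair is challenged with compound, and its growth is measured against matched vehicle-treated controls.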
[7] abbreviates: at 5.0 µM (retest, dose inferred, filed as 0.5).
[8] abbreviates: at 50.0 µM (retest, dose inferred, filed as 5.0).

Values joined by “and” are separate entries in the source; they are usually repeats but may differ in a detail not shown here. Equal entries are not always repeated. Compounds without any hit were thinned out: in the full panel of roughly 79,000, 15% have a hit. A structure can be active in one record and inactive in another. Active and inactive are the calls of the source. No stated cut-off is given here; in the data, active means growth inhibition above about 70%; inactive means the rest.

With `c1ccc2c3ccn4cc5c(cc4c-3nc2c1)CCCC5`, the growth inhibition is 10% (inactive) in assay [1] (setting [7]); 97% (active) in assay [1] (setting [8]); 86.9% (active) in assay [1] (at 50.0 µM); 23% (inactive) in assay [2] (setting [7]); 98% (active) in assay [2] (setting [8]); 86.6% (active) in assay [2] (at 50.0 µM). For the same molecule, the growth inhibition is 22% (inactive) in assay [3] (setting [7]); 98% (active) in assay [3] (setting [8]); 86.2% (active) in assay [3] (at 50.0 µM); 6% (inactive) in assay [4] (setting [7]); 96% (active) in assay [4] (setting [8]); 73.2% (active) in assay [4] (at 50.0 µM). Besides, the growth inhibition in assay [5] (setting [7]) is 1% (inactive); in assay [5] (setting [8]) it was 97% (active); in assay [5] (at 50.0 µM), 87% (active); in assay [6] (setting [7]), 26% (inactive); in assay [6] (setting [8]), 98% (active); in assay [6] (at 50.0 µM), 85.2% (active).
In the case of `O=C(c1ccccc1)c1c(CC(O)c2ccncc2)n(C(=O)c2ccccc2)c2ccccc12` (stereo unspecified), the growth inhibition in assay [1] (setting [7]) is 18% (inactive); in assay [1] (setting [8]), 95% (active); in assay [1] (at 50.0 µM) it was 94% (active); in assay [2] (setting [7]), -2% (inactive); in assay [2] (setting [8]) it was 96% (active); in assay [2] (at 50.0 µM), 92.5% (active). Further, the growth inhibition in assay [3] (setting [7]) is 8% (inactive); in assay [3] (setting [8]) it was 97% (active); in assay [3] (at 50.0 µM), 92.2% (active); in assay [4] (setting [7]) it was 18% (inactive); in assay [4] (setting [8]), 96% (active); in assay [4] (at 50.0 µM), 82.7% (active). The growth inhibition in assay [5] (setting [7]) was -3% (inactive); in assay [5] (setting [8]), 98% (active); in assay [5] (at 50.0 µM) it was 92.2% (active); in assay [6] (setting [7]), 19% (inactive); in assay [6] (setting [8]) it was 95% (active); in assay [6] (at 50.0 µM) it was 93.8% (active).
Consider `CCOC(=O)C(NC(=O)C(Cc1ccc(N(CCCl)CCCl)cc1)NC(C)=O)C(C)C` (stereo unspecified), for which the growth inhibition in assay [1] (setting [7]) is -4% (inactive); in assay [1] (setting [8]), -9% (inactive); in assay [1] (at 50.0 µM), 17.5% (inactive) and 11.7% (inactive); in assay [2] (setting [7]), -1% (inactive); in assay [2] (setting [8]), -1% (inactive); in assay [2] (at 50.0 µM) it was 11.3% (inactive) and -1.25% (inactive). In addition, the growth inhibition in assay [3] (setting [7]) was -5% (inactive); in assay [3] (setting [8]), 7% (inactive); in assay [3] (at 50.0 µM), 37.2% (inactive) and -1.2% (inactive); in assay [4] (setting [7]) it was -1% (inactive); in assay [4] (setting [8]) it was -2% (inactive); in assay [4] (at 50.0 µM), 67.7% (inactive) and -2.95% (inactive). Further, the growth inhibition in assay [5] (setting [7]) was -2% (inactive); in assay [5] (setting [8]), -2% (inactive); in assay [5] (at 50.0 µM), 19.1% (inactive) and -22.9% (inactive); in assay [6] (setting [7]) it was -4% (inactive); in assay [6] (setting [8]), -1% (inactive); in assay [6] (at 50.0 µM), 18.9% (inactive) and -0.25% (inactive).
For the molecule `c1ccc(-c2ccccn2)nc1`, the growth inhibition is -4% (inactive) and 2% (inactive) in assay [1] (setting [7]); 76% (active) and 90% (active) in assay [1] (setting [8]); 79.8% (active) and 81.1% (active) in assay [1] (at 50.0 µM); 0% (inactive) and 1% (inactive) in assay [2] (setting [7]); 53% (inactive) and 61% (inactive) in assay [2] (setting [8]); 70.9% (active) and 55.6% (inactive) in assay [2] (at 50.0 µM). Moreover, the growth inhibition in assay [3] (setting [7]) was 8% (inactive) and -2% (inactive); in assay [3] (setting [8]), 74% (active) and 75% (active); in assay [3] (at 50.0 µM), 66% (inactive) and 77.8% (active); in assay [4] (setting [7]), 4% (inactive) and -5% (inactive); in assay [4] (setting [8]), 61% (inactive) and 51% (inactive); in assay [4] (at 50.0 µM), 29.1% (inactive) and 21.4% (inactive). The growth inhibition was -23% (inactive) and 0% (inactive) in assay [5] (setting [7]); 87% (active) and 86% (active) in assay [5] (setting [8]); 82.5% (active) and 64.2% (inactive) in assay [5] (at 50.0 µM); -3% (inactive) and 2% (inactive) in assay [6] (setting [7]); 85% (active) and 84% (active) in assay [6] (setting [8]); 68% (inactive) and 75.9% (active) in assay [6] (at 50.0 µM).
In the case of `C[n+]1c(/C=C/c2ccc(O)c(O)c2)[se]c2ccccc21`, the growth inhibition in assay [1] (setting [7]) was 12% (inactive); in assay [1] (setting [8]) it was 72% (active); in assay [1] (at 50.0 µM) it was 77.7% (active); in assay [2] (setting [7]) it was 3% (inactive); in assay [2] (setting [8]) it was 80% (active); in assay [2] (at 50.0 µM) it was 70.6% (active). The growth inhibition in assay [3] (setting [7]) is 48% (inactive); in assay [3] (setting [8]), 81% (active); in assay [3] (at 50.0 µM) it was 82.7% (active); in assay [4] (setting [7]), 19% (inactive); in assay [4] (setting [8]), 53% (inactive); in assay [4] (at 50.0 µM), 66.9% (inactive). Besides, the growth inhibition in assay [5] (setting [7]) is -3% (inactive); in assay [5] (setting [8]) it was 61% (inactive); in assay [5] (at 50.0 µM), 56.1% (inactive); in assay [6] (setting [7]) it was 18% (inactive); in assay [6] (setting [8]), 80% (active); in assay [6] (at 50.0 µM), 77% (active).
Turning to `C1CC[N-]CC1.C1CC[N-]CC1.N#CO.[Ag]`, the growth inhibition in assay [1] (setting [7]) was 99% (active); in assay [1] (setting [8]) it was 99% (active); in assay [1] (at 50.0 µM) it was 99.2% (active); in assay [2] (setting [7]) it was 100% (active); in assay [2] (setting [8]), 99% (active); in assay [2] (at 50.0 µM) it was 99.5% (active). Moreover, the growth inhibition is 100% (active) in assay [3] (setting [7]); 99% (active) in assay [3] (setting [8]); 99.4% (active) in assay [3] (at 50.0 µM); 99% (active) in assay [4] (setting [7]); 99% (active) in assay [4] (setting [8]); 99% (active) in assay [4] (at 50.0 µM). Also, the growth inhibition in assay [5] (setting [7]) is 99% (active); in assay [5] (setting [8]), 99% (active); in assay [5] (at 50.0 µM) it was 99.6% (active); in assay [6] (setting [7]) it was 99% (active); in assay [6] (setting [8]), 99% (active); in assay [6] (at 50.0 µM), 99.3% (active).
Consider `CC(CCS(C)(=O)=O)([N+](=O)[O-])[N+](=O)[O-]`, for which the growth inhibition in assay [1] (setting [7]) is 48% (inactive); in assay [1] (setting [8]) it was 99% (active); in assay [1] (at 50.0 µM), 55.2% (inactive); in assay [2] (setting [7]), 16% (inactive); in assay [2] (setting [8]), 99% (active); in assay [2] (at 50.0 µM), 55% (inactive). Besides, the growth inhibition was 28% (inactive) in assay [3] (setting [7]); 99% (active) in assay [3] (setting [8]); 52.6% (inactive) in assay [3] (at 50.0 µM); 14% (inactive) in assay [4] (setting [7]); 99% (active) in assay [4] (setting [8]); 56.4% (inactive) in assay [4] (at 50.0 µM). Further, the growth inhibition in assay [5] (setting [7]) was 27% (inactive); in assay [5] (setting [8]) it was 99% (active); in assay [5] (at 50.0 µM), 99% (active); in assay [6] (setting [7]), 24% (inactive); in assay [6] (setting [8]), 100% (active); in assay [6] (at 50.0 µM) it was 98.3% (active).

Source of the values: PubChem BioAssay (NCI).
